This note sets out measurements from PubChem BioAssay (NCATS).

Test [1] can be described thus: Quantitative High-Throughput drug screen in 47 multiple myeloma cell lines against the NCATS MIPE library collection: KMS34_JCRB cell viability assay (AID 1918985). Also: potency is read from the fitted curve at half-maximal effect; nearly all actives have a fitted effect of over 40% in size. The gist of the method: (§1)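 Viability after 48 h drug exposure was measured as ATP-dependent luminescence. Cells, 500 per well, sat at 37 °C under 5% CO2; DMSO wells set 100%, media-only wells 0%.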
A short description of test [2]: Quantitative High-Throughput drug screen in 47 multiple myeloma cell lines against the NCATS MIPE library collection: OCIMY7_PLB cell viability assay (AID 1918987). Also: potency is read from the fitted curve at half-maximal effect; nearly all actives have a fitted effect of over 65% in size. Put shortly:
as §1

Test [3] can be described thus: Quantitative High-Throughput drug screen in 47 multiple myeloma cell lines against the NCATS MIPE library collection: OPM1_PLB cell viability assay (AID 1918989). Also: potency is read from the fitted curve at half-maximal effect; nearly all actives have a fitted effect of over 40% in size. Put shortly: as §1
Test [4] in a line: Quantitative High-Throughput drug screen in 47 multiple myeloma cell lines against the NCATS MIPE library collection: U266_ATCC cell viability assay (AID 1919864). Also: potency is read from the fitted curve at half-maximal effect; nearly all actives have a fitted effect of over 35% in size. Put shortly:
as §1

Test [5] can be described thus: Quantitative High-Throughput drug screen in 47 multiple myeloma cell lines against the NCATS MIPE library collection: XG6_PLB cell viability assay (AID 1919865). Also: potency is read from the fitted curve at half-maximal effect; nearly all actives have a fitted effect of over 40% in size. Put shortly:
as §1

The nature of test [6]: Quantitative High-Throughput drug screen in 47 multiple myeloma cell lines against the NCATS MIPE library collection: XG1_PLB cell viability assay (AID 1919866). Also: potency is read from the fitted curve at half-maximal effect; nearly all actives have a fitted effect of over 35% in size. Put shortly: as §1
Test [7] can be described thus: Quantitative High-Throughput drug screen in 47 multiple myeloma cell lines against the NCATS MIPE library collection: VP6_DJ cell viability assay (AID 1919867). Also: potency is read from the fitted curve at half-maximal effect; nearly all actives have a fitted effect of over 40% in size. The gist of the method:
as §1

Test [8] is described as follows: Quantitative High-Throughput drug screen in 47 multiple myeloma cell lines against the NCATS MIPE library collection: PE2_PLB cell viability assay (AID 1919869). Also: potency is read from the fitted curve at half-maximal effect; nearly all actives have a fitted effect of over 35% in size. Put shortly:
as §1

A short description of test [9]: Quantitative High-Throughput drug screen in 47 multiple myeloma cell lines against the NCATS MIPE library collection: PCM6_Riken cell viability assay (AID 1919870). Also: potency is read from the fitted curve at half-maximal effect; nearly all actives have a fitted effect of over 30% in size. The gist of the method:
as §1

Test [10] in a line: Quantitative High-Throughput drug screen in 47 multiple myeloma cell lines against the NCATS MIPE library collection: OPM2_DSMZ cell viability assay (AID 1919872). Also: potency is read from the fitted curve at half-maximal effect; nearly all actives have a fitted effect of over 30% in size. The gist of the method:
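CellTiter-Glo ATP luminescence gave viability after 48 h compound treatment at 37C of 500 multiple myeloma cells per well. Normalisation used DMSO-only wells as 100% and media-only wells as 0% viability; primary qHTS of approved and investigational drugs.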

A short description of test [11]: Quantitative High-Throughput drug screen in 47 multiple myeloma cell lines against the NCATS MIPE library collection: KMS11_JCRBsus cell viability assay (AID 1919873). Also: potency is read from the fitted curve at half-maximal effect; nearly all actives have a fitted effect of over 50% in size. Put shortly:
as §1

A short description of test [12]: Quantitative High-Throughput drug screen in 47 multiple myeloma cell lines against the NCATS MIPE library collection: KMS28BM_JCRB cell viability assay (AID 1919874). Also: potency is read from the fitted curve at half-maximal effect; nearly all actives have a fitted effect of over 35% in size. The gist of the method: as §1
Test [13] in a line: qHTS drug screen for cell cycle checkpoint inhibitors in PARPi-resistant BRCA-mutant ovarian cancer cell lines. (AID 1963452; calls by dose curve). Particulars: PEO1/OlaR viability, CellTiter-Glo luminescence, 96 h, stronger effect = lower value. Put shortly:
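PEO1, PEO4 and PEO1/OlaR ovarian cancer cells, 600 per well, exposed 96 h at 37C to a dilution series. Viability read by CellTiter-Glo luminescence, normalized to DMSO and empty wells; activity summarized as Z-AUC.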

Test [14] in a line: Quantitative High-Throughput drug screen in 47 multiple myeloma cell lines against the NCATS MIPE library collection: SKMM1_PLB cell viability assay (AID 1919863). Particulars: SKMM1 myeloma viability, CellTiter-Glo ATP, 48 h; viability: stronger effect = lower value. Put shortly: as §1
Test [15] in a line: Quantitative High-Throughput drug screen in 47 multiple myeloma cell lines against the NCATS MIPE library collection: UTMC2_PLB cell viability assay (AID 1919868). Also: potency is read from the fitted curve at half-maximal effect; nearly all actives have a fitted effect of over 55% in size. Particulars: CellTiter-Glo ATP luminescence, 48 h; viability (% of DMSO control): at 45.8 µM (top of the series) unless noted. Put shortly:
as §1

Test [16] can be described thus: Quantitative High-Throughput drug screen in 47 multiple myeloma cell lines against the NCATS MIPE library collection: RPMI8226_ATCC cell viability assay (AID 1919871). Also: potency is read from the fitted curve at half-maximal effect; nearly all actives have a fitted effect of over 30% in size. Put shortly: as §1
Test [17] can be described thus: qHTS for identification of novel therapeutic agents for treatment of microphthalmiaassociated transcription factor (MiT) renal cell carcinoma (RCC) (AID 1963991; calls by dose curve; also: potency is read from the fitted curve at half-maximal effect). The following applies: CellTiter-Glo, 48 h; for z-score: stronger effect = lower value. Put shortly: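 Curves over 11 concentrations were fitted to CellTiter-Glo luminescence, scaled between empty wells (0%) and DMSO (100%) viability. Cells were UOK109, UOK124 and UOK145 TFE3-fusion RCC lines at 500/well, exposed 48 hours at 37 C.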
(In qHTS, concentration-response curves come from the screen itself.)

Test [18] in a line: Quantitative High-Throughput drug screen in 47 multiple myeloma cell lines against the NCATS MIPE library collection: OCIMY5_PLB cell viability assay (AID 1918988). Also: potency is read from the fitted curve at half-maximal effect; nearly all actives have a fitted effect of over 65% in size. Put shortly:
as §1

Where [19] appears, read: measured here: PEO1 parental Z-AUC.

Inconclusive results are not listed. The source made the active and inactive calls. Unless noted, calls follow the shape of the dose curve; as a rule, active = well fitted cell-killing curve with a large enough effect; inconclusive = small, poorly fitted or top-dose-only effect, or effect the other way; inactive = no such curve, though single readings can be large or run the other way.

As to `COc1cc(C(=O)N2CCC(N3CCN(C)CC3)CC2)ccc1Nc1ncc2c(n1)N(C)c1ccccc1C(=O)N2C`, the Potency in test [1] is 2.64 µM (active); in [2] it was 2.96 µM (active); in test [3] it was 1.87 µM (active); in test [4], 2.09 µM (active); in [5] it was 5.26 µM (active); in [6], 2.64 µM (active). The Potency in [7] was 1.18 µM (active); in test [8], 5.26 µM (active); in test [9], 14.8 µM (active); in [10] it was 10.5 µM (active); in [11], 1.66 µM (active); in test [12], 3.32 µM (active). Further, the Z-AUC in [13] was -0.667 (inactive); in test [13] (setting [19]), -0.239; in test [13] (measured here: PEO4 Z-AUC) it was -1.55.

Take `COc1cc2nccc(Oc3ccc(NC(=O)C4(C(=O)Nc5ccc(F)cc5)CC4)cc3)c2cc1OC`: the Potency in test [1] was 14.8 µM (active); in [2] it was 18.7 µM (active); in test [3], 23.5 µM (active); in [14], 16.6 µM (active); in test [4], 20.9 µM (active); in [7], 3.72 µM (active). Moreover, the Potency in [15] was 20.9 µM (active); in [16], 20.9 µM (active); in test [10] it was 23.5 µM (active); in test [11], 20.9 µM (active); in test [12], 20.9 µM (active). For the same compound, the Z-AUC in test [13] was -0.0071 (inactive); in test [13] (setting [19]) it was 0.252; in test [13] (measured here: PEO4 Z-AUC), -0.118.

As to `C=CC(=O)Nc1cc2c(Nc3ccc(F)c(Cl)c3)ncnc2cc1C#CC(C)(C)N1CCN(C)CC1`, the Potency in test [1] was 5.26 µM (active); in [2] it was 0.469 µM (active); in [3], 0.833 µM (active); in [14], 13.2 µM (active); in test [4] it was 1.05 µM (active); in [5], 0.296 µM (active). In addition, the Potency in test [6] is 0.526 µM (active); in [7] it was 0.833 µM (active); in test [15], 2.35 µM (active); in test [8] it was 1.05 µM (active); in [9], 0.662 µM (active); in test [16] it was 6.62 µM (active). Further, the Potency in [10] was 10.5 µM (active); in [11], 1.32 µM (active); in test [12], 0.469 µM (active); in test [17] (TFE3-RCC UOK109 viability, active = Z-AUC below -0.8 in all three lines), 14.8 µM (active). The results for the Z-AUC in test [13], in [13] (setting [19]) and in test [13] (measured here: PEO4 Z-AUC) were -0.203 (inactive), -0.15 and -0.45, respectively. In addition, the z-score in [17] (TFE3-RCC UOK109 viability, measured here: UOK109 Z-AUC) is -2.39; in test [17] (TFE3-RCC viability, measured here: UOK124 Z-AUC), -1.76; in test [17] (TFE3-RCC viability, measured here: UOK145 Z-AUC), -1.33.

Regarding `Cc1cnc(-c2cnc(NCCNc3ccc(C#N)cn3)nc2-c2ccc(Cl)cc2Cl)[nH]1`, the Potency was 5.9 µM (active) in test [1]; 4.18 µM (active) in test [2]; 20.9 µM (active) in test [18]; 10.5 µM (active) in test [7]; 13.2 µM (active) in test [15]; 23.5 µM (active) in [8]. Besides, the Potency in test [9] was 13.2 µM (active). In addition, the figures for the Z-AUC in test [13], in [13] (setting [19]) and in test [13] (measured here: PEO4 Z-AUC) were 1.35 (inactive), 0.904 and 0.844, respectively.

Consider `Cc1cc(Nc2nc(N[C@@H](C)c3ccc(F)cc3)c(C#N)cc2F)n[nH]1`, for which the Potency is 0.833 µM (active) in test [1]; 0.418 µM (active) in test [2]; 1.32 µM (active) in test [3]; 1.05 µM (active) in test [14]; 16.6 µM (active) in [4]; 1.05 µM (active) in [5]. The Potency was 0.235 µM (active) in test [6]; 4.69 µM (active) in [7]; 0.935 µM (active) in test [15]; 0.935 µM (active) in [8]; 4.69 µM (active) in test [10]; 0.469 µM (active) in test [11]. Moreover, the values for the Z-AUC in test [13], in test [13] (setting [19]) and in test [13] (measured here: PEO4 Z-AUC) were 0.0536 (inactive), -0.395 and -0.871, respectively.
